According to ChEMBL document CHEMBL1961873, “Compounds: GSK PKIS; Assays: Nanosyn kinase panel” (2012):

Tests used:
[1] = target: T1, Tyrosine-protein kinase receptor TYRO3 (Homo sapiens) (UniProt Q06418); settings: at 1 µM
T1 sequence (whole entry): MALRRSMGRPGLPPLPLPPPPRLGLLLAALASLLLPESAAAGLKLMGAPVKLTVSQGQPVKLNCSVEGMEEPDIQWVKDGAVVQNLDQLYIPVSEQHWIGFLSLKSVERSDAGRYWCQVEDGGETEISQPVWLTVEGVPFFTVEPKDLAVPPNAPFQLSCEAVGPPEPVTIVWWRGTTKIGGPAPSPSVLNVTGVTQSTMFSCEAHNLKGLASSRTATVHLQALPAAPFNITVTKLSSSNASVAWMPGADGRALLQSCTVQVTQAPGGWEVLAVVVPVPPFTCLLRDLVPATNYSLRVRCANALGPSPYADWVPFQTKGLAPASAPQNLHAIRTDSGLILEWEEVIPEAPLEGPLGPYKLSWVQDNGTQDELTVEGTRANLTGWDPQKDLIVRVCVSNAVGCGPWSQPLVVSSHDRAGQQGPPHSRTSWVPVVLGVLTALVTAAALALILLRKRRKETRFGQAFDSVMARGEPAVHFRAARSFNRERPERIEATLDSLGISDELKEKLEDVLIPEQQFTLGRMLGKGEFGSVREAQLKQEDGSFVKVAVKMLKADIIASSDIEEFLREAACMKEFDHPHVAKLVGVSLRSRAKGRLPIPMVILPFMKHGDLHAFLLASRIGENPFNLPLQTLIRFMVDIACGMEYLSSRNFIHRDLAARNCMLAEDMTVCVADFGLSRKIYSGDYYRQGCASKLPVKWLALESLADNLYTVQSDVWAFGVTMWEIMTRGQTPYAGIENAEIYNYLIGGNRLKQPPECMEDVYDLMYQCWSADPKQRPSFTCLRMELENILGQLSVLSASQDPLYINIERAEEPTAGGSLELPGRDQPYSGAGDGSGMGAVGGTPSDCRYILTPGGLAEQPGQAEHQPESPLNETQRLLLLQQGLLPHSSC

[2] = target: Tyrosine-protein kinase Yes (Homo sapiens) (UniProt P07947); settings: at 0.1 µM
[3] = target: Tyrosine-protein kinase Yes (Homo sapiens) (UniProt P07947); settings: at 1 µM
[4] = target: T2, Tyrosine-protein kinase ZAP-70 (Homo sapiens) (UniProt P43403); settings: at 0.1 µM
T2 sequence (whole entry): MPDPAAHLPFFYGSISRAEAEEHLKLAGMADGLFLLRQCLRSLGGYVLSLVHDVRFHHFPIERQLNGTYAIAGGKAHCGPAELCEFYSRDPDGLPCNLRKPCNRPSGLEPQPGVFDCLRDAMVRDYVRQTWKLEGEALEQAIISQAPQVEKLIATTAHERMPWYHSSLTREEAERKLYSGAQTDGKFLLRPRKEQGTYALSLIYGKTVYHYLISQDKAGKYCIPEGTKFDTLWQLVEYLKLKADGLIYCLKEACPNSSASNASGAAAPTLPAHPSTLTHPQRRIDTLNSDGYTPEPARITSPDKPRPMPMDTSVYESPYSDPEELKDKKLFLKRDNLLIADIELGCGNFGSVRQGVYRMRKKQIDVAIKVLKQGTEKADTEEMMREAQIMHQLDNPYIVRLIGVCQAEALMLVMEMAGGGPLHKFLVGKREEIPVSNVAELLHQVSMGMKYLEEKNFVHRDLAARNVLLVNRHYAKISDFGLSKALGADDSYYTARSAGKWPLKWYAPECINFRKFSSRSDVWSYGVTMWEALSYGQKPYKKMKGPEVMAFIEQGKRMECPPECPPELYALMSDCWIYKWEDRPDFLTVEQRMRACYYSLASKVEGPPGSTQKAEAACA

[5] = target: T2, Tyrosine-protein kinase ZAP-70 (Homo sapiens); settings: at 1 µM
[6] = target: Serine/threonine-protein kinase B-raf (Homo sapiens) (UniProt P15056); settings: at 0.1 µM
[7] = target: Serine/threonine-protein kinase B-raf (Homo sapiens) (UniProt P15056); settings: at 1 µM
[8] = system: Serine/threonine-protein kinase B-raf (Homo sapiens), P15056 [V600E]; settings: at 0.1 µM
[9] = system: Serine/threonine-protein kinase B-raf (Homo sapiens), P15056 [V600E]; settings: at 1 µM
[10] = target: RAF proto-oncogene serine/threonine-protein kinase (Homo sapiens) (UniProt P04049); settings: at 0.1 µM
[11] = target: RAF proto-oncogene serine/threonine-protein kinase (Homo sapiens) (UniProt P04049); settings: at 1 µM
[12] = target: T3, Interleukin-1 receptor-associated kinase 4 (Homo sapiens) (UniProt Q9NWZ3); settings: at 0.1 µM
T3 sequence (whole entry): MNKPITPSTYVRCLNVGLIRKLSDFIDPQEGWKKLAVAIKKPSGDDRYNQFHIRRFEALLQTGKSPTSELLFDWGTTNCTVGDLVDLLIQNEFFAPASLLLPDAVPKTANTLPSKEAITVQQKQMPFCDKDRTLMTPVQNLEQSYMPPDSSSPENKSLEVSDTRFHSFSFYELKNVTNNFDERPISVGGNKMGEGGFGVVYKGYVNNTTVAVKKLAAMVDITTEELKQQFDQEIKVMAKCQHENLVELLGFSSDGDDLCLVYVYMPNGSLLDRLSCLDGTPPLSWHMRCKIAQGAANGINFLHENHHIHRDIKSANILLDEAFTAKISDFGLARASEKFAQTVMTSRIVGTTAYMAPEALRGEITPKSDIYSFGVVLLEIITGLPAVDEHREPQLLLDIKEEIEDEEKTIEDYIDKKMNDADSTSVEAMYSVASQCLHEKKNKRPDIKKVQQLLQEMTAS

[13] = target: T3, Interleukin-1 receptor-associated kinase 4 (Homo sapiens); settings: at 1 µM
[14] = target: Leucine-rich repeat serine/threonine-protein kinase 2 (Homo sapiens) (UniProt Q5S007); settings: at 0.1 µM
[15] = target: Leucine-rich repeat serine/threonine-protein kinase 2 (Homo sapiens) (UniProt Q5S007); settings: at 1 µM
[16] = system: Leucine-rich repeat serine/threonine-protein kinase 2 (Homo sapiens), Q5S007 [G2019S]; settings: at 0.1 µM
[17] = system: Leucine-rich repeat serine/threonine-protein kinase 2 (Homo sapiens), Q5S007 [G2019S]; settings: at 1 µM

Chain of Serine/threonine-protein kinase B-raf (Homo sapiens), P15056 [V600E] (P15056 whole entry V600E): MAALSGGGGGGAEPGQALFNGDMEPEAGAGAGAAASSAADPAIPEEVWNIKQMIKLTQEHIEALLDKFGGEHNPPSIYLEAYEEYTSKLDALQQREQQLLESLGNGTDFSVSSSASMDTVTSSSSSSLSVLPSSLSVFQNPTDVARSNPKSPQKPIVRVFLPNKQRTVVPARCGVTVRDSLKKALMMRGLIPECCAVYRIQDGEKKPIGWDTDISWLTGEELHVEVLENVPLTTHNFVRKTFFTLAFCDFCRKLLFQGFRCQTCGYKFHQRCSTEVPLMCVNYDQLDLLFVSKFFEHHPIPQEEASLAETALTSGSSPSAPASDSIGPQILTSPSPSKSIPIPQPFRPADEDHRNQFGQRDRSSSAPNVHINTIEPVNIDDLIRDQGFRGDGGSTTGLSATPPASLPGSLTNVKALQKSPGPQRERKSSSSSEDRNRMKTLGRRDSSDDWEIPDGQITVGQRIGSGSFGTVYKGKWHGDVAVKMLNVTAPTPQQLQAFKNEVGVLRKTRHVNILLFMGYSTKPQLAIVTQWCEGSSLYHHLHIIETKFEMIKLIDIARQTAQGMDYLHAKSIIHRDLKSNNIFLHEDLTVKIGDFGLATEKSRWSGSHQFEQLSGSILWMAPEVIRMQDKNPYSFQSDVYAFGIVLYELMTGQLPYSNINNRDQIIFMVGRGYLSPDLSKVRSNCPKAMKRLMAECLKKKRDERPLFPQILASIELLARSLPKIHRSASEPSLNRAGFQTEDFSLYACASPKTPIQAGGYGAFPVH
Chain of Tyrosine-protein kinase Yes (Homo sapiens) (P07947 2-543 limits assumed): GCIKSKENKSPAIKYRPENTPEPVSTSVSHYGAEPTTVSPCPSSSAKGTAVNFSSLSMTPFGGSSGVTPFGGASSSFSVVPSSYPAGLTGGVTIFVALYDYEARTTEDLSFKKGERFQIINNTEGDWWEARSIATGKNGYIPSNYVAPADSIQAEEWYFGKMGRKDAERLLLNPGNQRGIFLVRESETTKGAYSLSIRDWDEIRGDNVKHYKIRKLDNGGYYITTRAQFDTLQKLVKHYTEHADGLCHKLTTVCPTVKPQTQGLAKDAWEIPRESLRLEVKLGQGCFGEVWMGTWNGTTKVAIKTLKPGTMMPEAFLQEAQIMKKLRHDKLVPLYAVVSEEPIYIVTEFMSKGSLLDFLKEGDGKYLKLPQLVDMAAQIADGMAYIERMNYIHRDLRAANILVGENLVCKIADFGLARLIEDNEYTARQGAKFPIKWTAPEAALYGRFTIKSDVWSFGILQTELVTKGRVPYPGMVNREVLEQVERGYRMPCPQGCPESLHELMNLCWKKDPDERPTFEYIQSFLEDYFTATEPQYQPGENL
Chain of RAF proto-oncogene serine/threonine-protein kinase (Homo sapiens) (P04049 whole entry): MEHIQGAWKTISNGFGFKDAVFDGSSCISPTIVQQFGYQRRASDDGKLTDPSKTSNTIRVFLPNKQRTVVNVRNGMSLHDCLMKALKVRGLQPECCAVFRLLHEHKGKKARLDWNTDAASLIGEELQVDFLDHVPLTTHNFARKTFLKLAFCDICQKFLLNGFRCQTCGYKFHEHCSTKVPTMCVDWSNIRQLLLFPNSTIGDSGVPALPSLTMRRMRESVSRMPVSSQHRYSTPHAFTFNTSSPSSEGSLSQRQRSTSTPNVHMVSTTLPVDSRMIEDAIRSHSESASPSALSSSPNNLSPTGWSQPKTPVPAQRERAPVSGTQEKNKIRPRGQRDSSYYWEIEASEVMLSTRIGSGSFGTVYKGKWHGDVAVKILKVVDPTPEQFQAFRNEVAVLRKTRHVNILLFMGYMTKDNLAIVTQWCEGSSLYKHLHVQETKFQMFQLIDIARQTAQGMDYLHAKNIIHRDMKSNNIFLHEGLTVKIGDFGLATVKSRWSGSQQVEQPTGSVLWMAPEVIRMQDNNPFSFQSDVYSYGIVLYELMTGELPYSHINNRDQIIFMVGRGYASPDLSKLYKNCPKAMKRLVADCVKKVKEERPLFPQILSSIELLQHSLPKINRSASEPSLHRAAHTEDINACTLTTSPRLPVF
Chain of Serine/threonine-protein kinase B-raf (Homo sapiens) (P15056 whole entry): as the sequence (P15056 whole entry V600E) above, with E600V counted along it
Chain of Leucine-rich repeat serine/threonine-protein kinase 2 (Homo sapiens) (Q5S007 whole entry): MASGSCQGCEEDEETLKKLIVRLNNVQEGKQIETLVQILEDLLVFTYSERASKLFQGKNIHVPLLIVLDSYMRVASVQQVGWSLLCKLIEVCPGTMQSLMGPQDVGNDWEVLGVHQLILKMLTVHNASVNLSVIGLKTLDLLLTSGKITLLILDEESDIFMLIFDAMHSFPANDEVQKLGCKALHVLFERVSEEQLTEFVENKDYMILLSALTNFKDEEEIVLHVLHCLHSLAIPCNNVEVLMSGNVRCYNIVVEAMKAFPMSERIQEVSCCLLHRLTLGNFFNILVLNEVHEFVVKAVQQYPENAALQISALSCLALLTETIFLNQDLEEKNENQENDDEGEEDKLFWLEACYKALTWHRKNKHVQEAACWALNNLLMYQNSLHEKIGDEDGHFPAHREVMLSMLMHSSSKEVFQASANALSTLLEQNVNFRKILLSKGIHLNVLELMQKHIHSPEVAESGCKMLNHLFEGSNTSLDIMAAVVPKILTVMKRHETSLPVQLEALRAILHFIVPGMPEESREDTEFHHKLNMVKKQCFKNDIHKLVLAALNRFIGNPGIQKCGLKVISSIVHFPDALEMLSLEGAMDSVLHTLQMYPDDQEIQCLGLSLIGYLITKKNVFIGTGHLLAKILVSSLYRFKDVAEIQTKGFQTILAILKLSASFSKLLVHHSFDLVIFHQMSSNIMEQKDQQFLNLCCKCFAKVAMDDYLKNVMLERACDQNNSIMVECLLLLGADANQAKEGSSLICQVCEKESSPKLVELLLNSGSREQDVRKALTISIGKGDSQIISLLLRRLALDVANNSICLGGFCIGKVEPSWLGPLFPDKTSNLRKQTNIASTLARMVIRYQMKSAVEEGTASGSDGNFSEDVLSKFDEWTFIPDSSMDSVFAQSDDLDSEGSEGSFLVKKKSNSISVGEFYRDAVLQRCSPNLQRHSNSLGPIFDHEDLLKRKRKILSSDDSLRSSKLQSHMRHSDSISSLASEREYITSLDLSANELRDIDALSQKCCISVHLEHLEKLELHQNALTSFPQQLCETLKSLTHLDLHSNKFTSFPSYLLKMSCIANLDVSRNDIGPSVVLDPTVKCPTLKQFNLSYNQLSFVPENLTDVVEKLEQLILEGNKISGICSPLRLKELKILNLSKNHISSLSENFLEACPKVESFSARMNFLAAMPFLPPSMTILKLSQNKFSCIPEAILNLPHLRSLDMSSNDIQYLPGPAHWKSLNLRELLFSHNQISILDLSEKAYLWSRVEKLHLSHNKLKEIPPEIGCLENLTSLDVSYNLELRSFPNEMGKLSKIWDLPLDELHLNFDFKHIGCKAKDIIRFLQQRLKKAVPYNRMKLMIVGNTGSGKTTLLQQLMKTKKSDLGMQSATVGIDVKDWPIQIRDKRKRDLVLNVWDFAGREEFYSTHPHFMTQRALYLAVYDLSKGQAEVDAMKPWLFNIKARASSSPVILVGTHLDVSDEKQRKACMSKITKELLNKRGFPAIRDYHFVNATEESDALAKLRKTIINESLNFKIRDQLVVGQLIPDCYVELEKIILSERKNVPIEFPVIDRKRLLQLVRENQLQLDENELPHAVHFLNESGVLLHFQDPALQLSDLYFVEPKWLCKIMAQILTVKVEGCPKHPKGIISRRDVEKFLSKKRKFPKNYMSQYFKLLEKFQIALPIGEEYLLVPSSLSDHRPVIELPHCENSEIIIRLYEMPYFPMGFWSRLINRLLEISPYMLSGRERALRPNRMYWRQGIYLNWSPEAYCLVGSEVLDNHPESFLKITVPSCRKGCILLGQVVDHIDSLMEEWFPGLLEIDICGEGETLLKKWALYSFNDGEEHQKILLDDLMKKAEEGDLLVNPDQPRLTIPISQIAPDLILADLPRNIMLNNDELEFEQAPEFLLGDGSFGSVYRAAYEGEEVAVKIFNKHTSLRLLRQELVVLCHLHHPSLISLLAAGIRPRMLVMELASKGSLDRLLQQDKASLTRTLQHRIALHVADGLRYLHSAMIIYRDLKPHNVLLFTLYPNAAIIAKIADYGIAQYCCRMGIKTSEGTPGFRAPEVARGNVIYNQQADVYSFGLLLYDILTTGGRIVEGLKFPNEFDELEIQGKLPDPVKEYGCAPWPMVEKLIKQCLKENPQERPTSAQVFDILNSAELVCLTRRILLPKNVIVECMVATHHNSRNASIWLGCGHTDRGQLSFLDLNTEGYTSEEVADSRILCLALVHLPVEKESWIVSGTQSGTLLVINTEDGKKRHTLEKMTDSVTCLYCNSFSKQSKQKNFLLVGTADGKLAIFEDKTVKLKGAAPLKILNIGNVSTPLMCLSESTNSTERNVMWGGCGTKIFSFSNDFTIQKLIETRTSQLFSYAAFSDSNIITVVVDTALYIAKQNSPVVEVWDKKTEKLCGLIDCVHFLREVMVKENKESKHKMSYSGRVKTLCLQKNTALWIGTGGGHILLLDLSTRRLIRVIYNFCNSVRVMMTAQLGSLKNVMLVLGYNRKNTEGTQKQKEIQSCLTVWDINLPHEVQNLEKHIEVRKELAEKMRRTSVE
Chain of Leucine-rich repeat serine/threonine-protein kinase 2 (Homo sapiens), Q5S007 [G2019S] (Q5S007 whole entry G2019S): as the sequence (Q5S007 whole entry) above, with G2019S counted along it

SMILES | inhibition [1] | inhibition [2] | inhibition [3] | inhibition [4] | inhibition [5] | inhibition [6] | inhibition [7] | inhibition [8] | inhibition [9] | inhibition [10] | inhibition [11] | inhibition [12] | inhibition [13] | inhibition [14] | inhibition [15] | inhibition [16] | inhibition [17]
CCn1c(-c2nonc2N)nc2c(C#CC(C)(C)O)nc(OC[C@@H](N)c3ccccc3)cc21 | 0.45% | 0.68% | 0.4% | -0.65% | -0.38% | -0.61% | 3.45% | -0.86% | 3.32% | -1.41% | 3.8% | -2.13% | 0.37% | 2.04% | 8.46% | 2.34% | 19.7%
COC(=O)Nc1nc2cc(Oc3ccc(NC(=O)Nc4cccc(C(=O)O)c4)cc3)ccc2[nH]1 | 3.17% | 0% | 2.43% | -4.68% | -4.2% | -0.5% | -1.69% | -0.53% | -0.73% | -0.09% | 0.7% | 1.45% | 0.26% | -4.47% | 4.49% | -2.68% | 3.07%
NS(=O)(=O)c1cccc(-c2ccc3c(NC(=O)C4CC4)n[nH]c3c2)c1 | 15.4% | -2.48% | 6.25% | -1.92% | -0.84% | -1.67% | -2.14% | -2.01% | -2.08% | -7.61% | -2.5% | 1.83% | -0.64% | -2.61% | 1.25% | 1.47% | 1.75%
O=C1Nc2ccc(C(=O)c3ccco3)cc2C1=Cc1cc(Cl)c(O)c(Cl)c1 | 8.57% | 2.58% | 15.8% | 2.14% | 3.97% | 11.8% | 26.7% | 12.5% | 27.4% | 2.35% | 48.6% | 3.84% | 5.2% | 22.8% | 24% | 61.1% | 63.9%
Fc1cccc(COc2ccc(Nc3ncnc4sc(-c5cccs5)cc34)cc2Cl)c1 | 1.15% | 0.57% | 1.28% | -1.83% | 1.54% | 1.35% | 2.73% | 1.62% | 1.65% | 1.45% | -2.15% | 0.39% | 1.34% | 1.83% | 4.84% | 3.4% | 6.24%
COc1ccc(COc2ccc(Cc3cnc(N)nc3N)cc2OC)cc1 | 0.77% | -0.39% | -3.3% | 3.08% | 4.05% | -1.31% | -0.42% | -1.07% | 0.7% | 1.84% | – | 1.04% | 0.89% | 4.88% | 5.38% | 3.29% | 5.32%
COC(=O)Nc1nc2cc(Oc3cccc(NC(=O)Nc4cc(C(F)(F)F)ccc4F)c3)ccc2[nH]1 | -0.81% | 0.2% | 3.07% | 0.93% | 1.74% | -0.27% | 4.25% | 0.34% | 6.29% | -0.45% | – | 3.51% | -0.12% | 0.62% | 1.81% | 2.19% | 4.67%
